# This is a sample that favours compounds with a hit; in the whole collection about 1.1% have one here.
# LAP4 TOR yeast: alters LAP4-GFP fluorescence in TOR pathway yeast screen | S. cerevisiae LAP4-GFP multiplex, flow cytometry GFP, 3 h; median GFP as percent of DMSO wells | GFP response vs DMSO, % at 10 µM | 0.34% of 320,000 active | AID 2023;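 active means GFP response vs DMSO above a set limit, about the screen mean plus 3 SD, cut at about 150% in these data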
# CIT2 TOR yeast: alters CIT2-GFP fluorescence in TOR pathway yeast screen | S. cerevisiae CIT2-GFP strain, flow cytometry, 3 h; 100 means same as DMSO wells | GFP response vs DMSO, % at 10 µM | 0.065% of 320,000 active;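 active means GFP response relative to DMSO above a set limit, near the screen mean plus 3 SD, cut at about 150% in these data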;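 further: ratio of well median GFP fluorescence to mean of DMSO wells on the plate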
# VLA-4 inh: inhibition in a human VLA-4 binding assay; P13612; VLA-4 expressing cells, ligand binding flow cytometry; inhibition, % (about 7 µM as worked out from the volumes in the protocol); 0.2% of 330,000 active; AID 2557; in the data active means inhibition above about 50%
# Target sequence (P13612 whole entry, looked up): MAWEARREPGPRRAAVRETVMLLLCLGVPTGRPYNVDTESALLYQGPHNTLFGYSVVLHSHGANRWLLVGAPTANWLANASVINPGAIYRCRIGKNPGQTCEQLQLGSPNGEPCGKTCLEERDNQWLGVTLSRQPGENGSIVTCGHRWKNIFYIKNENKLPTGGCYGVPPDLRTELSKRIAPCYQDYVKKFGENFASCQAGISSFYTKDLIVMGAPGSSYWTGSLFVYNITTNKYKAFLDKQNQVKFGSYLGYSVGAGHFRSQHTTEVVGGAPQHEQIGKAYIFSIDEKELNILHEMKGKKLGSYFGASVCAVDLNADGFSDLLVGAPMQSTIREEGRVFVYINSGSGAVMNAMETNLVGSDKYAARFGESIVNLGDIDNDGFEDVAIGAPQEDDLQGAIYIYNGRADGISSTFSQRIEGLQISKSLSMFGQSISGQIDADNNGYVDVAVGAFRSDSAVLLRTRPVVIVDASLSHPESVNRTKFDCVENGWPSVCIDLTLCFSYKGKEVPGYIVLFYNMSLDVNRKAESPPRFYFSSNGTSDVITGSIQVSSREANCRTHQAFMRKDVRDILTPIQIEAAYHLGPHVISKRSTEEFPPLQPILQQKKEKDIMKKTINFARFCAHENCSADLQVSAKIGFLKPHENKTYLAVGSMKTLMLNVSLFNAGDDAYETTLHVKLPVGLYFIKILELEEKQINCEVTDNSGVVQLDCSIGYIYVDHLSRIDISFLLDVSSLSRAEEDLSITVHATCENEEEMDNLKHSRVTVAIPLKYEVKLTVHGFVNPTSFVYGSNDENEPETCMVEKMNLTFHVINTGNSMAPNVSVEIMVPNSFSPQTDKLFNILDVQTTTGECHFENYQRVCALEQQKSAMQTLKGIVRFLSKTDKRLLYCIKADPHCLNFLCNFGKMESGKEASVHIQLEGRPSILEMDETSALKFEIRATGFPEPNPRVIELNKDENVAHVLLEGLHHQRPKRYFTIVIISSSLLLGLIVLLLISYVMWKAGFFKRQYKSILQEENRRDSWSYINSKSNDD
# RPL19A TOR yeast: alters RPL19A-GFP fluorescence in TOR pathway yeast screen; percent response vs DMSO, % at 10 µM; S. cerevisiae RPL19A-GFP strain, flow cytometry, 3 h; hits give low values; 0.3% of 330,000 active;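 active means percent response vs DMSO below 50%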;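 further: median channel GFP fluorescence of the barcoded RPL19A-GFP strain; ratio of sample median GFP to plate DMSO average so 100% = DMSO; lower means less RPL19A-GFP as with rapamycin TOR inhibition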
# AGP1-GFP MLPCN: alters AGP1-GFP fluorescence in TOR pathway yeast screen | GFP response vs DMSO, % at 10 µM | 0.02% of 320,000 active | AID 2066 | S. cerevisiae AGP1-GFP multiplex flow cytometry, 3 h; GFP as percent of DMSO wells;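 active means GFP response relative to DMSO above a set limit, near screen average plus 3 SD, cut at about 150% in these data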;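 further: median GFP channel fluorescence of the gated AGP1 strain per well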
# MEP2 TOR yeast: modulators of TOR pathway MEP2-GFP in S. cerevisiae. S. cerevisiae MEP2-GFP strain, flow cytometry GFP, 3 h; 100% = DMSO control level. GFP response vs DMSO, % at 10 µM. 0.51% of 330,000 active;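 active means GFP response versus DMSO above a set limit, roughly screen mean plus 3 SD, cut at about 180% in these data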;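 further: median GFP fluorescence of the barcode-gated MEP2-GFP cells per well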
# LAP4-GFP pick2: second confirmation of modulators of TOR reporter LAP4-GFP in yeast; AID 2621; shares compounds with LAP4 TOR yeast; GFP response vs DMSO, % at 10 µM; 20% of 590 active; S. cerevisiae LAP4-GFP strain, flow cytometry GFP, 3 h;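 active means GFP signal as percent of the solvent control above about 150%, meaning raised reporter expression, limit read from the data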;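 further: ratio of well median GFP fluorescence to plate DMSO mean so 100% = DMSO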
# MEP2-GFP pick2: yeast MEP2-GFP modulation, second cherry pick. GFP response vs DMSO, % at 10 µM. S. cerevisiae MEP2-GFP strain, flow cytometry GFP, 3 h. shares compounds with LAP4 TOR yeast. 10% of 590 active;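 active means GFP signal above 150% of the solvent control wells, that is a rise of more than half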;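 further: median channel GFP fluorescence of all gated yeast cells per well; ratio of median GFP to plate DMSO average so 100% = DMSO level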
# RPL19A GFP CP2: yeast RPL19A-GFP TOR reporter modulation, second cherry pick | shares compounds with LAP4 TOR yeast | S. cerevisiae RPL19A-GFP strain, flow cytometry GFP, 3 h; hits give low values; 100% means same as DMSO wells | GFP response vs DMSO, % at 10 µM | 3% of 590 active;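 active means under 65% GFP response relative to DMSO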;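 further: median GFP channel fluorescence per well over the all cells gate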
# CIT2 GFP CP2: reconfirmed modulator of CIT2-GFP TOR reporter in yeast; S. cerevisiae CIT2-GFP strain, flow cytometry GFP, 3 h; DMSO control wells read 100%; 8% of 590 active; GFP response vs DMSO, % at 10 µM; shares compounds with LAP4 TOR yeast;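 active means GFP response vs DMSO above about 150%, limit read from the data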;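 further: median green fluorescence per well over all gated yeast cells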
# AGP1 GFP CP2: yeast AGP1-GFP TOR reporter modulation, second cherry pick; shares compounds with LAP4 TOR yeast; S. cerevisiae AGP1-GFP strain, flow cytometry GFP, 3 h; percent response vs DMSO, % at 10 µM; 590 tested, under 10 active; AID 2643;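 active means over 150 percent of DMSO response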;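 further: median GFP channel fluorescence over all cells without mother daughter split; sample median GFP divided by mean DMSO control so 100% equals DMSO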
# s288c autofluor: counter-screen for compound autofluorescence in yeast s288c cells; shares compounds with LAP4 TOR yeast; S. cerevisiae s288c, 520 nm autofluorescence, flow cytometry, 3 h; hits give high values; zero means same as solvent-only cells; fluorescence change (kMESF span) at 33 µM; 610 tested, under 10 active;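 active means fluorescence span over the dose series, or activity score, above about 33, limit read from the data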
# * marks the source's active call; other numbers are inactive results; u = inconclusive; x = not tested or not shown.
SMILES,LAP4 TOR yeast,CIT2 TOR yeast,VLA-4 inh,RPL19A TOR yeast,AGP1-GFP MLPCN,MEP2 TOR yeast,LAP4-GFP pick2,MEP2-GFP pick2,RPL19A GFP CP2,CIT2 GFP CP2,AGP1 GFP CP2,others
Cc1cc(-c2ccc(S(=O)(=O)N3CCN(c4cccc(C)c4C)CC3)s2)on1,100.0,97.3,0.5,96.9,95.4,95.0,x,x,x,x,x,
COc1ccc(NC(=O)CN(C)C(=O)c2ccc(NS(=O)(=O)c3cccc([N+](=O)[O-])c3)cc2)cc1,101.3,99.9,6.9,98.5,102.4,102.6,x,x,x,x,x,
COc1ccc(C(=O)Nc2ccnn2C2CCN(C(=O)c3cnsn3)CC2)cc1,88.1,100.9,17.8,103.7,100.5,89.7,x,x,x,x,x,
Cc1ccc(C)c(N(CC(=O)N2CCCCCC2)S(C)(=O)=O)c1,87.2,100.7,-1.5,103.3,100.7,99.1,x,x,x,x,x,
C=C1CCN(Cc2ccccc2)S(=O)(=O)c2ccccc21,162.6*,84.8,34.4,97.8,85.0,91.7,99.0,99.8,98.8,92.7,95.3,
COc1cc(N2C(=O)C=CC2=O)c(OC)cc1Cl,259.8*,59.8,26.0,72.9,68.2,95.5,x,x,x,x,x,s288c autofluor=1.82
c1ccc(COc2cncc(-c3cccnc3)c2)cc1,115.0,91.4,1.1,100.5,92.4,90.7,x,x,x,x,x,
COc1ccccc1N=Nc1ccc(O)c2ncccc12,249.3*,149.0,4.9,97.5,92.2,118.4,x,x,x,x,x,s288c autofluor=1.21
O=C(Nc1ccccc1NS(=O)(=O)c1ccc(F)cc1)C1CCC1,97.9,101.4,13.2,99.3,102.1,99.6,x,x,x,x,x,
Cc1cc(OCC(=O)Nc2ncn[nH]2)ccc1Cl,103.1,108.1,-3.4,99.6,103.4,92.0,x,x,x,x,x,
CCOc1ccc(N(CC(=O)Nc2ccc(C)c(C)c2)S(C)(=O)=O)cc1,92.3,96.7,5.7,99.7,101.9,97.1,x,x,x,x,x,
CC1CCCC(NC(=O)CN(C)CC(=O)Nc2cccc(F)c2)C1C (configuration not stated),171.9*,127.0,-1.8,79.8,133.7,155.1,99.2,99.6,99.7,97.3,99.0,
CCOc1ccc(N(C(C)C(=O)N2CCOCC2)S(C)(=O)=O)cc1 (configuration not stated),81.1,116.3,10.3,97.9,103.2,100.4,x,x,x,x,x,
Nc1c(Cl)ncnc1NCCc1ccc(O)cc1,79.7,92.8,7.1,88.2,91.0,82.1,x,x,x,x,x,
Cc1ccc(CS(=O)(=O)CC(C)(O)c2ccc(Cl)cc2)cc1 (configuration not stated),95.5,106.9,7.8,104.0,100.0,104.6,x,x,x,x,x,
CCOc1ccc(C(Nc2cccnc2)c2cc(Cl)c3cccnc3c2O)cc1 (configuration not stated),224.0*,70.0,-5.8,70.1,75.1,93.2,x,x,x,x,x,s288c autofluor=1.31
COc1ccc(OCCCC(=O)N2CCCc3ccccc32)cc1,90.7,87.6,-1.5,91.2,89.4,92.9,x,x,x,x,x,
CC(C)[C@@]1(c2ccc(Cl)cc2)ON(c2ccccc2C(F)(F)F)C1=O,95.8,u,18.5,57.3,19.9,147.4,102.2,97.8,101.9,107.1,96.6,s288c autofluor=-0.1

# Screens (PubChem BioAssay)
